# Experimental data from the supplement of paper PMC9262897, “Low-cost anti-mycobacterial drug discovery using engineered E. coli” (Nature Communications, 2022).
# Structures can show the parent of a compound that is named as a salt. ± gives the standard deviation of the averaged measurements.
# What was measured:
# Assay in all cases: growth (OD600 after 10 h); higher = more growth (less inhibition)
# [1] = test system: E. coli TESEC Alr+ wild-type control; details: compound 0.1 mM; raw OD600 reference: median of DMSO wells 0.241, cell-free background 0.041
# Method: (§1)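 TESEC Mtb Alr E. coli, or the Alr+ wild-type control, in 384-well plates with Prestwick library compounds at 0.1 mM and 1% DMSO, across arabinose induction levels of 1E3 to 1E7 nM. Growth is read as OD600 after 10 h at 37 °C in triplicate biological replicates.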
# E. coli TESEC Mtb Alr [2] = details: compound 0.1 mM
# Method: as §1
# E. coli TESEC Mtb Asd = details: compound 0.1 mM
# Method: (§2)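 TESEC E. coli strains in which the native enzyme is deleted and replaced by arabinose-inducible Mtb Asd, DapB, CysH or TrpD, each grown in its selective medium. Strains were screened against the Prestwick library at 0.1 mM and 1% DMSO in 384-well format at low and high arabinose induction. Growth is read as OD600 after 10 h in triplicate.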
# E. coli TESEC Mtb DapB = details: compound 0.1 mM
# Method: as §2
# E. coli TESEC Mtb Alr [3] = details: compound 0.1 mM; remark: listed apart in the source
# Method: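 TESEC Mtb Alr E. coli (ΔaraC ΔtolC ΔentC Δalr ΔdadX, arabinose-inducible Mtb Alr) or the Alr+ wild-type control strain, grown in defined M9-fructose medium without D-alanine in 96-well plates with Prestwick library compounds at 0.1 mM and 1% DMSO. Low Alr induction is 0.1 µM arabinose and high induction is 10 mM arabinose.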
# [4] = arabinose 1000 nM, raw OD600 reference: median of DMSO wells 0.294, cell-free background 0.041
# [5] = arabinose 10000 nM, raw OD600 reference: median of DMSO wells 0.264, cell-free background 0.041
# [6] = arabinose 100000 nM, raw OD600 reference: median of DMSO wells 0.201, cell-free background 0.041
# [7] = arabinose 1000000 nM, raw OD600 reference: median of DMSO wells 0.193, cell-free background 0.041
# [8] = arabinose 10000000 nM, raw OD600 reference: median of DMSO wells 0.146, cell-free background 0.041
# [9] = arabinose induction (level): High, raw OD600 reference: median of DMSO wells 0.331, cell-free background 0.041
# [10] = arabinose induction (level): Low, raw OD600 reference: median of DMSO wells 0.417, cell-free background 0.041
# [11] = arabinose induction (level): High, raw OD600 reference: median of DMSO wells […], cell-free background 0.041
# [12] = arabinose induction (level): Low, raw OD600 reference: median of DMSO wells 0.227, cell-free background 0.041
# [13] = arabinose 100 nM, raw OD600 reference: median of DMSO wells 0.413, cell-free background 0.052
# [14] = arabinose 10000000 nM, raw OD600 reference: median of DMSO wells […], cell-free background 0.052
Compound,growth [1],growth (E. coli TESEC Mtb Alr [2]; [4]),growth (E. coli TESEC Mtb Alr [2]; [5]),growth (E. coli TESEC Mtb Alr [2]; [6]),growth (E. coli TESEC Mtb Alr [2]; [7]),growth (E. coli TESEC Mtb Alr [2]; [8]),growth (E. coli TESEC Mtb Asd; [9]),growth (E. coli TESEC Mtb Asd; [10]),growth (E. coli TESEC Mtb DapB; [11]),growth (E. coli TESEC Mtb DapB; [12]),growth (E. coli TESEC Mtb Alr [3]; [13]),growth (E. coli TESEC Mtb Alr [3]; [14])
CCOC(=O)C1=C(C)NC(C)=C(C(=O)OC)C1c1cccc(Cl)c1Cl (centres undefined) [Felodipine],0.0763 ± 0.012,0.0729 ± 0.024,0.0553 ± 0.0007,0.0562 ± 0.0017,0.0517 ± 0.00035,0.0625 ± 0.0023,0.0579 ± 0.0044,0.0538 ± 0.002,0.07363 ± 0.0005,0.0792 ± 0.032,0.3 ± 0.099,0.0862 ± 0.0057
Nc1ccc(C(=O)NCC(=O)O)cc1 [Aminohippuric acid],0.246 ± 0.011,0.297 ± 0.018,0.2604 ± 0.0024,0.186 ± 0.022,0.189 ± 0.006,0.138 ± 0.0027,0.372 ± 0.047,0.464 ± 0.01,0.208 ± 0.0093,0.234 ± 0.0072,0.408 ± 0.015,0.3487 ± 0.0013
Cc1onc(-c2ccccc2)c1C(=O)N[C@@H]1C(=O)N2[C@@H]1SC(C)(C)[C@@H]2C(=O)O [Oxacillin sodium],0.246 ± 0.017,0.298 ± 0.017,0.249 ± 0.012,0.198 ± 0.015,0.187 ± 0.0051,0.14 ± 0.0038,0.468 ± 0.036,0.477 ± 0.0063,0.192 ± 0.0086,0.243 ± 0.046,0.421 ± 0.0073,0.362 ± 0.0089
CC1(C)S[C@@H]2[C@H](NC(=O)Cc3ccccc3)C(=O)N2[C@H]1C(=O)O [Benzylpenicillin sodium],0.237 ± 0.005,0.2824 ± 0.00081,0.282 ± 0.0074,0.172 ± 0.011,0.227 ± 0.017,0.132 ± 0.0078,0.331 ± 0.1,0.385 ± 0.06,0.204 ± 0.013,0.229 ± 0.017,0.434 ± 0.0042,0.363 ± 0.0066
CC(C)Cc1ccc([C@H](C)C(=O)O)cc1 [S-(+)-ibuprofen],0.236 ± 0.012,0.269 ± 0.013,0.24 ± 0.006,0.166 ± 0.0055,0.194 ± 0.0082,0.129 ± 0.0024,0.262 ± 0.015,0.311 ± 0.0056,0.196 ± 0.014,0.18 ± 0.016,0.402 ± 0.012,0.329 ± 0.004
CC(=O)OCC(=O)[C@@]12OC3(CCCC3)O[C@@H]1C[C@H]1[C@@H]3CCC4=CC(=O)C=C[C@]4(C)[C@@]3(F)[C@@H](O)C[C@@]12C [Amcinonide],0.185 ± 0.011,0.287 ± 0.066,0.272 ± 0.011,0.241 ± 0.059,0.242 ± 0.07,0.172 ± 0.011,0.451 ± 0.11,0.402 ± 0.067,0.222 ± 0.043,0.265 ± 0.025,0.4092 ± 0.0021,0.304 ± 0.0053
NC(Cc1cc(I)c(Oc2cc(I)c(O)c(I)c2)c(I)c1)C(=O)O (centres undefined) [Thyroxine (L)],0.169 ± 0.0037,0.2363 ± 0.0021,0.284 ± 0.006,0.196 ± 0.021,0.154 ± 0.0089,0.185 ± 0.0093,0.354 ± 0.0042,0.292 ± 0.042,0.206 ± 0.008,0.243 ± 0.013,0.369 ± 0.034,0.359 ± 0.019
COc1cnc(NS(=O)(=O)c2ccc(N)cc2)nc1 [Sulfameter],0.242 ± 0.0095,0.283 ± 0.0042,0.239 ± 0.011,0.218 ± 0.029,0.158 ± 0.0061,0.143 ± 0.0066,0.442 ± 0.039,0.399 ± 0.024,0.207 ± 0.027,0.243 ± 0.0072,0.407 ± 0.021,0.336 ± 0.0042
NC(N)=Nc1nc(CSCC/C(N)=N/S(N)(=O)=O)cs1 [Famotidine],0.248 ± 0.0073,0.298 ± 0.013,0.273 ± 0.014,0.203 ± 0.03,0.187 ± 0.0063,0.151 ± 0.011,0.348 ± 0.074,0.436 ± 0.038,0.206 ± 0.043,0.203 ± 0.025,0.413 ± 0.0053,0.328 ± 0.014
C[C@@H](c1ncncc1F)[C@](O)(Cn1cncn1)c1ccc(F)cc1F [Voriconazole],0.214 ± 0.013,0.267 ± 0.0077,0.252 ± 0.003,0.196 ± 0.038,0.154 ± 0.0053,0.147 ± 0.008,0.315 ± 0.062,0.285 ± 0.035,0.169 ± 0.015,0.201 ± 0.013,0.412 ± 0.011,0.318 ± 0.012
CN(CCCN1c2ccccc2CCc2ccccc21)CC(=O)c1ccc(Cl)cc1 [Lofepramine],0.133 ± 0.0019,0.199 ± 0.0064,0.127 ± 0.0072,0.194 ± 0.0099,0.0713 ± 0.0042,0.159 ± 0.0095,0.27 ± 0.062,0.196 ± 0.025,0.23 ± 0.064,0.227 ± 0.017,0.4242 ± 0.0042,0.202 ± 0.017
C#CCN[C@@H]1CCc2ccccc21 [Rasagiline],0.224 ± 0.0077,0.281 ± 0.012,0.263 ± 0.011,0.19 ± 0.011,0.194 ± 0.023,0.142 ± 0.0024,0.245 ± 0.065,0.342 ± 0.075,0.186 ± 0.0077,0.243 ± 0.025,0.421 ± 0.011,0.322 ± 0.0094
CCN(CC)CCOC(=O)C1(C2CCCCC2)CCCCC1 [Dicyclomine hydrochloride],0.137 ± 0.0054,0.115 ± 0.063,0.195 ± 0.0043,0.157 ± 0.016,0.06453 ± 0.00058,0.103 ± 0.0024,0.137 ± 0.014,0.21 ± 0.049,0.144 ± 0.0069,0.183 ± 0.041,0.393 ± 0.017,0.11 ± 0.003
Cn1c(=O)c2c(ncn2CC(O)CO)n(C)c1=O (centres undefined) [Diprophylline],0.253 ± 0.0057,0.271 ± 0.026,0.249 ± 0.013,0.197 ± 0.018,0.182 ± 0.0025,0.138 ± 0.0093,0.367 ± 0.021,0.452 ± 0.052,0.206 ± 0.0061,0.24 ± 0.017,0.421 ± 0.0097,0.313 ± 0.057
CC(C)(C)NCC(O)c1ccc(O)c(CO)c1 (centres undefined) [Salbutamol],0.241 ± 0.0029,0.285 ± 0.015,0.271 ± 0.0082,0.192 ± 0.0026,0.183 ± 0.0057,0.137 ± 0.0049,0.318 ± 0.067,0.436 ± 0.032,0.215 ± 0.015,0.233 ± 0.028,0.43 ± 0.0098,0.383 ± 0.017
O=C(NCCNCC(O)COc1ccc(O)cc1)N1CCOCC1 (centres undefined) [Xamoterol hemifumarate],0.241 ± 0.013,0.303 ± 0.014,0.272 ± 0.0074,0.195 ± 0.022,0.19 ± 0.0053,0.138 ± 0.0031,0.447 ± 0.069,0.463 ± 0.043,0.21 ± 0.0088,0.232 ± 0.024,0.405 ± 0.016,0.326 ± 0.0053
CCCCc1nc(Cl)c(CO)n1Cc1ccc(-c2ccccc2-c2nnn[nH]2)cc1 [Losartan],0.204 ± 0.0085,0.281 ± 0.015,0.258 ± 0.0039,0.209 ± 0.026,0.161 ± 0.0058,0.1297 ± 0.0011,0.23 ± 0.017,0.409 ± 0.0075,0.195 ± 0.015,0.228 ± 0.018,0.4187 ± 0.0032,0.279 ± 0.0092
